Experiment [1] can be described thus: qHTS assay to identify small molecule antagonists of the sonic hedgehog signaling (Shh) pathway (AID 1259369; calls by dose curve; note: nearly all actives have a fitted effect of over 45% in size; note: potency is the fitted concentration of half-maximal effect). The essentials:
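3T3Gli1-Luc, conditioned-medium-stimulated, 24hr cpd, 37C/5% CO2; Gli1-driven firefly Luc luminescence after 30min RT with luciferase reagent. Cells plated 4hr before cpd.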
Background: Quantitative high-throughput screening tests each substance at several concentrations.

Experiment [2] can be described thus: qHTS assay to identify small molecule agonists of the androgen receptor (AR) signaling pathway in the presence of an antagonist - cell viability counter screen (AID 1259379).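 Note: MDA-kb2 human breast cancer cells carrying an MMTV luciferase reporter; series mostly up to about 92 µM; nearly all actives have a fitted effect of over 25% in size.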 Put shortly: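 Cells: MDA-kb2 (MMTV-luc, AR and GR elements), 3,000/well, 5 hr settle. Added: nilutamide 3.0uM final, then compounds (15 conc.). Incubation: 16 hr, 37C, no CO2. Read-out: CellTiter-Fluor, 1 hr, fluorescence.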

Experiment [3] is described as follows: qHTS assay to identify small molecule agonists of the estrogen receptor beta (ER-beta) signaling pathway - cell viability counter screen (AID 1259380). Note: nearly all actives have a fitted effect of over 30% in size. Note: potency is the fitted concentration of half-maximal effect. The essentials: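 HEK293T ER-beta-UAS-bla; 2% CS-FBS; 6 hr pre-plate, 16 hr cpd at 37C/5% CO2; LiveBLAzer read first, then CellTiter-Glo 30 min RT, luminescence.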
The nature of experiment [4]: qHTS assay to identify small molecule antagonists of the estrogen receptor beta (ER-beta) signaling pathway - cell viability counter screen (AID 1259382). Note: nearly all actives have a fitted effect of over 55% in size. Note: potency is the fitted concentration of half-maximal effect. Put shortly:
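Cells: ER-beta-UAS-bla HEK293T, 2,000/well, 2% CS-FBS, 6 hr settle. Cpd + E2 (1nM final), 16 hr, 37C/5% CO2. Bla FRET substrate 2 hr RT, then CellTiter-Glo 30 min RT, luminescence.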

Experiment [5] has as its target Estrogen receptor (Homo sapiens) (UniProt P03372). The experiment is described as follows: qHTS assay to identify small molecule agonists of the estrogen receptor alpha (ER-alpha) signaling pathway in the presence of an antagonist (AID 1259383; calls by dose curve; note: top concentration of the series differs between compounds; nearly all actives have a fitted effect of over 15% in size). The essentials:
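VM7Luc4E2, endog. ER-alpha + 4×ERE-luc; charcoal-stripped FBS, phenol red-free, 5 d; 24hr plating; +10.0nM ICI-182,780 (final); cpds 15 conc, 22hr, 37C/5% CO2; ONE-Glo luminescence.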

Experiment [6] can be described thus: qHTS assay to identify small molecule agonists or antagonists of the thyroid stimulating hormone receptor (TSHR) signaling pathway - wild type cell line counter screen (AID 1259384; calls by dose curve). Put shortly:
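Counter screen in untransfected Hek293: compounds (15-point titration, triplicate) plus phosphodiesterase inhibitor Ro20-1724 added after 18 h plating; 30 min RT. Intracellular cAMP via competitive d2/cryptate immunoassay, 1 h incubation.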

Experiment [7] concerns the target Thyrotropin receptor (Homo sapiens) (UniProt P16473). The experiment can be described thus: qHTS assay to identify small molecule antagonists of the thyroid stimulating hormone receptor (TSHR) signaling pathway (AID 1259385; calls by dose curve; note: nearly all actives have a fitted effect of over 20% in size). Put shortly:
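Antagonist mode: compound-treated TSHR-expressing HEK293 cells were stimulated with 1.5 ng/mL TSH (final) in presence of Ro20-1724 for 30 min at RT. HTRF cAMP detection after 1 h; each compound tested at 15 concentrations, triplicate.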

Experiment [8] is described as follows: qHTS assay to identify small molecule agonists of the estrogen receptor alpha (ER-alpha) signaling pathway in the presence of an antagonist - cell viability counter screen (AID 1259386).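 Note: cells exposed to compounds for 22 h at 37 °C before the viability read; nearly all actives have a fitted effect of over 30% in size.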 Note: potency is the fitted concentration of half-maximal effect. The essentials: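 VM7Luc4E2, stripped-serum pre-culture 5 d; 24hr plating; +ICI-182,780 10.0nM final; cpds 15 conc, 22hr, 37C/5% CO2; CellTiter-Fluor added at 21hr, fluorescence 1hr later.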

Experiment [9] addresses Progesterone receptor (Homo sapiens) (UniProt P06401). The experiment can be described thus: qHTS assay to identify small molecule agonists of the progesterone receptor (PR) signaling pathway (AID 1346784; calls by dose curve; note: nearly all actives have a fitted effect of over 30% in size). Put shortly: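 HEK 293T PR-UAS-bla reporter cells, 2% charcoal-stripped FBS; 6 hr settle at 37C/5% CO2, compound (DMSO) 16 hr, LiveBLAzer B/G FRET substrate 2 hr RT, fluorescence intensity read.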

The target is the same in experiment [10]. The experiment can be described thus: qHTS assay to identify small molecule antagonists of the progesterone receptor (PR) signaling pathway (AID 1346795; active = well fitted inhibition curve with a large enough effect in the signal ratio in the repeat runs, not every such curve was filed as active; the % refers to the signal ratio). The essentials:
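Beta-lactamase reporter, HEK293T PR-UAS-bla line; 2% charcoal-stripped FBS; 6 hr pre-incubation, 37C/5% CO2. Compound + R5020 1 nM final, 16 hr. LiveBLAzer B/G FRET substrate, 2 hr RT; fluorescence intensity read.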

A short description of experiment [11]: qHTS assay to identify small molecule antagonists of the progesterone receptor (PR) signaling pathway - cell viability counter screen (AID 1346798). Note: series mostly up to about 92 µM; nearly all actives have a fitted effect of over 50% in size. Put shortly:
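Luminescence readout (CellTiter-Glo, 30 min, RT) of viability in PR-UAS-bla HEK293T cells exposed to compound and R5020 agonist for 16 hr at 37C, 5% CO2; run in the same wells as the beta-lactamase reporter read.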

Experiment [12] in a line: qHTS assay to identify small molecule agonists of the progesterone receptor (PR) signaling pathway - cell viability counter screen (AID 1346799; calls by dose curve; note: nearly all actives have a fitted effect of over 45% in size; note: potency is the fitted concentration of half-maximal effect). The essentials: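 HEK293T PR-UAS-bla, 3,000 cells/well, 2% charcoal-stripped FBS; 6 h settle, compound 16 h at 37C/5% CO2; LiveBLAzer 2 h RT, then CellTiter-Glo 30 min RT, luminescence read.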
Experiment [13] in a line: qHTS assay to identify small molecule antagonists of the TGF-beta/Smad signaling pathway - cell viability counter screen (AID 1346824). Note: nearly all actives have a fitted effect of over 50% in size. Put shortly: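 Cytotoxicity counter-screen run in the same wells as the beta-lactamase Smad reporter read: CellTiter-Glo luminescence after 30 min at room temperature. HEK 293T SBE-bla cells had 5 hr compound exposure at 37 C with TGF-beta1 (0.25 ng/mL stock).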

The nature of experiment [14]: qHTS assay to identify small molecule agonists of the TGF-beta/Smad signaling pathway - cell viability counter screen (AID 1346829). Note: top concentration of the series differs between compounds; nearly all actives have a fitted effect of over 45% in size. The essentials:
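After overnight seating at 37 C and 5% CO2, reporter cells got compounds for 5 hr and FRET substrate for 2 hr; cell viability then came from CellTiter-Glo luminescence.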

Experiment [15] can be described thus: qHTS assay to identify small molecule agonists of the TGF-beta/Smad signaling pathway (AID 1346859; active = well fitted activation curve with a large enough effect in the signal ratio in the repeat runs, not every such curve was filed as active; the % refers to the signal ratio; note: series mostly up to about 77 µM). The essentials:
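Read-out: fluorescence at 460 and 530 nm (405 nm excitation) after a 2 hr room-temperature incubation with beta-lactamase FRET substrate. SBE-bla HEK 293T cells had been treated with test compounds for 5 hr at 37 C.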

The target in experiment [16] is Thyrotropin-releasing hormone receptor (Homo sapiens) (UniProt P34981). The experiment is described as follows: qHTS assay to identify small molecule antagonists of the thyrotropin-releasing hormone receptor (TRHR) signaling pathway (AID 1346877; active = well fitted inhibition curve with a large enough effect in the repeat runs, not every such curve was filed as active; note: series mostly up to about 51 µM). The essentials:
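Intracellular calcium fluorescence, read kinetically every second over 3 min, reports TRH-evoked signalling in HEK293 cells carrying TRHR. Test compounds were added 5 min ahead of a 1 nM TRH challenge.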

Experiment [17] shares this target. The experiment can be described thus: qHTS assay to identify small molecule agonists of the thyrotropin-releasing hormone receptor (TRHR) signaling pathway (AID 1346891; calls by dose curve;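 note: HEK293 cells expressing TRHR with calcium dye readout; series mostly up to about 58 µM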). Put shortly: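 HEK293/TRHR cells, 1500 per well, 18 h 37 °C; Ca dye 2 h 37 °C; pin-tool compound addition (agonist mode); kinetic fluorescence 3 min, 1 s reads; 15 concentrations, triplicate.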

The target of experiment [18] is Estrogen receptor beta (Homo sapiens) (UniProt Q92731). The experiment is described as follows: qHTS assay to identify small molecule agonists of the estrogen receptor beta (ER-beta) signaling pathway (AID 1259377; active = well fitted activation curve with a large enough effect in the signal ratio in the repeat runs, not every such curve was filed as active; the % refers to the signal ratio). Put shortly:
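Beta-lactamase reporter readout: fluorescence of LiveBLAzer B/G FRET substrate after 2 h at room temperature, following 16 h compound treatment of ER-beta-UAS-bla HEK293T cells at 37C in 2% charcoal-stripped FBS medium.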

The target is the same in experiment [19]. The experiment can be described thus: qHTS assay to identify small molecule antagonists of the estrogen receptor beta (ER-beta) signaling pathway (AID 1259378; active = well fitted inhibition curve with a large enough effect in the signal ratio in the repeat runs, not every such curve was filed as active; the % refers to the signal ratio). Put shortly: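 Antagonist mode: compounds added to beta-lactamase reporter HEK293T ER-beta-UAS cells stimulated with E2 (1nM final), 16 hr at 37C. LiveBLAzer B/G FRET substrate, 2 hours room temperature, fluorescence read-out.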

Experiment [20] addresses Androgen receptor (Homo sapiens) (UniProt P10275). The experiment is described as follows: qHTS assay to identify small molecule agonists of the androgen receptor (AR) signaling pathway in the presence of an antagonist (AID 1259381; calls by dose curve; note: nearly all actives have a fitted effect of over 15% in size). The essentials: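 MDA-kb2 cells, 3,000/well, rested 5hr at 37C/0% CO2 → nilutamide 3.0uM final or buffer → compounds, 15 conc. → 16hr at 37C → ONE-Glo, 30min RT → luminescence.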

Results on eight molecules are retold here after PubChem BioAssay (Tox21).

The structures appear in SMILES notation. Results filed as inconclusive are left out. Where a structure was tested more than once in an assay, its records may differ in their call. Active and inactive are the calls of the source. Unless noted, calls come from the whole dose curve; as a rule, active = well fitted curve in the direction sought with a large enough effect in the repeat runs; inconclusive = weak or mixed curves; inactive = no such curve, though single readings can be large; an effect the other way counts as inactive or inconclusive.

Chain of Estrogen receptor (Homo sapiens) (P03372 whole entry, looked up): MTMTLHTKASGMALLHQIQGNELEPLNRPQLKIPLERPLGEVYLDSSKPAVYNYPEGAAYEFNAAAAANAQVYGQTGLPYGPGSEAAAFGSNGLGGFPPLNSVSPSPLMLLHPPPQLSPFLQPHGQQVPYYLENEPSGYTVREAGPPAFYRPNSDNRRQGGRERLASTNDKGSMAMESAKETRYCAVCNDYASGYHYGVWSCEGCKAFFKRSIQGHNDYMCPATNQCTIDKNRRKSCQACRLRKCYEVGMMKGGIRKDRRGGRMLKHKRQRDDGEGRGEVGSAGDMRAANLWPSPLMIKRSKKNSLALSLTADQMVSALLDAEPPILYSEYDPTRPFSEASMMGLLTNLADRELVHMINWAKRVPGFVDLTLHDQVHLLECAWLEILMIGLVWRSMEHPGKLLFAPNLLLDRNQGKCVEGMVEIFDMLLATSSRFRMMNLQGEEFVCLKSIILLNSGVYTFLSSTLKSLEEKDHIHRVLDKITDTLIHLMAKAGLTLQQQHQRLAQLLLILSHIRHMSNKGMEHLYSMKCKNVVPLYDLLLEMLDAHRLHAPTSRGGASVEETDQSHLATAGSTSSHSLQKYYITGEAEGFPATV
Chain of Thyrotropin receptor (Homo sapiens) (P16473 whole entry, looked up): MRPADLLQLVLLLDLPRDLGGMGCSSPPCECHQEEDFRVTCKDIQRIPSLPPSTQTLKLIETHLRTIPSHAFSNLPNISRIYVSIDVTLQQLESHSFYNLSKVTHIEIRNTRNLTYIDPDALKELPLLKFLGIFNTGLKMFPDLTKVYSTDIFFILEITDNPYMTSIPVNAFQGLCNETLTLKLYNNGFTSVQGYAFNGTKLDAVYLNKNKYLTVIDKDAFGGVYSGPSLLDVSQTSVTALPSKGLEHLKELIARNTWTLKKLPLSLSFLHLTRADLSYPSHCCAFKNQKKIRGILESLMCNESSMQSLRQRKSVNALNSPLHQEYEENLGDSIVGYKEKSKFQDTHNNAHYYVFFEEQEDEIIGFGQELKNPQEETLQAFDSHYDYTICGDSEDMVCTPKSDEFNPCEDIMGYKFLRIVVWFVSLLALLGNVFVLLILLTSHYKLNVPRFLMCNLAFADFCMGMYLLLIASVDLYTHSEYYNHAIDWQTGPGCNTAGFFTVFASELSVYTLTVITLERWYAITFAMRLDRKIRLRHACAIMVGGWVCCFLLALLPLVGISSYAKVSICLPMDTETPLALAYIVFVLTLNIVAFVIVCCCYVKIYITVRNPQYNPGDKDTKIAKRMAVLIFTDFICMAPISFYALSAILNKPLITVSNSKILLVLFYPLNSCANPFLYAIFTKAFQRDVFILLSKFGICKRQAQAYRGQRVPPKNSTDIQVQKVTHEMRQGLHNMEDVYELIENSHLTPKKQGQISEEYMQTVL
Chain of Estrogen receptor beta (Homo sapiens) (Q92731 whole entry, looked up): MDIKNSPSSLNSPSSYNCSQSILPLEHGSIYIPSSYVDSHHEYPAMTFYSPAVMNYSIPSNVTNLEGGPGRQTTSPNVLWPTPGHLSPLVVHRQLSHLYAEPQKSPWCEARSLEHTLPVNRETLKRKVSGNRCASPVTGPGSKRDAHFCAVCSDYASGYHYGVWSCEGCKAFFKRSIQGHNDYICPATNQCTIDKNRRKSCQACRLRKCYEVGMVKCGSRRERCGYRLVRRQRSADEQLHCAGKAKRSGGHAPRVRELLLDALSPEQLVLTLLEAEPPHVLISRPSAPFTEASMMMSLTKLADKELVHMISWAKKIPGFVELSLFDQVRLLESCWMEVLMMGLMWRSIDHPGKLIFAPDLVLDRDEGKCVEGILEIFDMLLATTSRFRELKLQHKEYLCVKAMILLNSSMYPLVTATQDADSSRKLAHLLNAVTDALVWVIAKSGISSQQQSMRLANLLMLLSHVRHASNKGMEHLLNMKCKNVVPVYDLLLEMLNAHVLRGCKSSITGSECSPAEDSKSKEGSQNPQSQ
Chain of Thyrotropin-releasing hormone receptor (Homo sapiens) (P34981 whole entry, looked up): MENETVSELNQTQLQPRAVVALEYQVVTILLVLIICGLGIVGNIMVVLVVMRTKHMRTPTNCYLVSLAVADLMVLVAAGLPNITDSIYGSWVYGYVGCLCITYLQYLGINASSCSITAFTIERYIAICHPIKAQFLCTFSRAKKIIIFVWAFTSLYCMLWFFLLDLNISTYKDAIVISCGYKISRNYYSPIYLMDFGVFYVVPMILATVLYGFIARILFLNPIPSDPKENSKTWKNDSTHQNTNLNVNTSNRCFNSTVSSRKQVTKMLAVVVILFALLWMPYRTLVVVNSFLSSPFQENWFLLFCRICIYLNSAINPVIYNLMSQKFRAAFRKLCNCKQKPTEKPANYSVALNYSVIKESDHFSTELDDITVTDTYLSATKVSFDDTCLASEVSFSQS
Chain of Progesterone receptor (Homo sapiens) (P06401 whole entry, looked up): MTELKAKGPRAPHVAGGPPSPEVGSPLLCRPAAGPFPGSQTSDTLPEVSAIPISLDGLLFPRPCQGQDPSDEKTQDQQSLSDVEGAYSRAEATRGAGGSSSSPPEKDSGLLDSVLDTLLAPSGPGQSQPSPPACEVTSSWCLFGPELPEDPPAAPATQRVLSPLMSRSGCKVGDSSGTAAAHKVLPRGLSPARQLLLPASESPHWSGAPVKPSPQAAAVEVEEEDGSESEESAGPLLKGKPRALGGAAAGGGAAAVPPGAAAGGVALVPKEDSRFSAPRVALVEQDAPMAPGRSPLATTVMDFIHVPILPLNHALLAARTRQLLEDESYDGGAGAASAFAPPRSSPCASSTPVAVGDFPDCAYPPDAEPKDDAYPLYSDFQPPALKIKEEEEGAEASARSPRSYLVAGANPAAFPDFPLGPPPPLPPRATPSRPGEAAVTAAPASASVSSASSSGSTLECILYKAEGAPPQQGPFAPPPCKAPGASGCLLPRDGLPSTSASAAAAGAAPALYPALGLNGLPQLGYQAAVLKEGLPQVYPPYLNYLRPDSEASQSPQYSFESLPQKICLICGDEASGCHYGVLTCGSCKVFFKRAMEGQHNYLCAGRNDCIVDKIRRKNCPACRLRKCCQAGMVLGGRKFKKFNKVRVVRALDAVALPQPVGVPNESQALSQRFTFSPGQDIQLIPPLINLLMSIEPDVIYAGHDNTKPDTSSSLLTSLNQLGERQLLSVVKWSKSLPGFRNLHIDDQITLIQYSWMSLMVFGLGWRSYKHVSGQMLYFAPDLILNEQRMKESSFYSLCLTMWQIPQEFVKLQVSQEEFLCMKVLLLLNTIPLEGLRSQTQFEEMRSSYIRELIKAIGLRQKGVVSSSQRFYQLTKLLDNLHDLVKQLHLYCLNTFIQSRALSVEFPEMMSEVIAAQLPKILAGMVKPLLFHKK
Chain of Androgen receptor (Homo sapiens) (P10275 whole entry, looked up): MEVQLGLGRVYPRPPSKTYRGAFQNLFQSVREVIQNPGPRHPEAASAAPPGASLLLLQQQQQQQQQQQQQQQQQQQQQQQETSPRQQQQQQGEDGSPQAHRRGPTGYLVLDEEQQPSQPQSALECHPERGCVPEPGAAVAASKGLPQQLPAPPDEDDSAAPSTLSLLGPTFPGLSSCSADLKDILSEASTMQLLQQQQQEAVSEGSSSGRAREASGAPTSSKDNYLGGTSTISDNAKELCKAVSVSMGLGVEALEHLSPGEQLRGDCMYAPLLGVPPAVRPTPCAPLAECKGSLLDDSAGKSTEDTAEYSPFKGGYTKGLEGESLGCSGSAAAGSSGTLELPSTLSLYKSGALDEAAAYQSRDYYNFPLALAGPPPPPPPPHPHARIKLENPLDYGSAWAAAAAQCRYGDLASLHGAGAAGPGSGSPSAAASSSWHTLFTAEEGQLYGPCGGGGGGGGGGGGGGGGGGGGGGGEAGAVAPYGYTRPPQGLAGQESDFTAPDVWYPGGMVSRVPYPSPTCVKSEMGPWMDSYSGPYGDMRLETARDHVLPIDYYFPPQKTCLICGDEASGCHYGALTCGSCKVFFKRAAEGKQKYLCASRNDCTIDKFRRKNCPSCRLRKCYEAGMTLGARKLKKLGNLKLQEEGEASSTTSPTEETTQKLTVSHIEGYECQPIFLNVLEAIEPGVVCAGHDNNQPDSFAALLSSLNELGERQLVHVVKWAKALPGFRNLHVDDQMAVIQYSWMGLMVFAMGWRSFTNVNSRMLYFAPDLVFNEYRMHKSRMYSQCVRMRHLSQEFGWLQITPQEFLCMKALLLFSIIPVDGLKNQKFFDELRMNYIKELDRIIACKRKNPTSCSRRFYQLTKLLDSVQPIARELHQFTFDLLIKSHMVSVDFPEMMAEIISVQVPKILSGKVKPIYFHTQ

For the molecule `Cc1ccc(C(C)(C)C)cc1`, the Potency result in [1], in [2], in [3], in [4], in experiment [5] and in experiment [6] was “inactive” throughout. Besides, the Potency result in experiment [7], in [8], in experiment [9], in experiment [10], in experiment [11] and in [12] was “inactive” in each case. Also, the Potency result in [13], in experiment [14], in experiment [16] and in [17] was “inactive” each time. In addition, in [15], the molecule was called inactive.

With `C=CC(=O)OCCCC`, the Potency result in experiment [1], in experiment [18], in [19], in [2], in experiment [3] and in [4] was “inactive” in each case. The Potency result in experiment [6], in experiment [7], in experiment [8], in experiment [9], in experiment [10] and in [11] was “inactive” in each case. In addition, the Potency entry in experiment [12], in experiment [13], in [14], in experiment [16] and in [17] was “inactive” throughout. Also, the molecule was called inactive in [15].

Consider `CCOC(=O)C(C)Oc1ccc(Oc2cnc3cc(Cl)ccc3n2)cc1` (stereo unspecified), for which the Potency entry in experiment [1], in [2], in experiment [3], in experiment [4], in [5] and in [6] was “inactive” throughout. For the same molecule, the Potency entry in experiment [7], in experiment [8], in [9], in [10], in experiment [11] and in [12] was “inactive” in each case. The Potency entry in experiment [13] and in experiment [14] was “inactive” throughout.

Take `Cc1ccc2c(c1)C(=O)OC2=O`: the Potency result in experiment [1], in [18], in experiment [19], in [2], in experiment [3] and in experiment [4] was “inactive” each time. In addition, the Potency result in experiment [8], in experiment [9], in experiment [10], in experiment [11], in [12] and in experiment [13] was “inactive” in each case. Also, the Potency entry in experiment [14], in experiment [16] and in experiment [17] was “inactive” throughout. Moreover, the molecule was classed as inactive in [15].

In the case of `CC[C@]12CCCN3CCc4c(n(c5ccccc45)[C@@](O)(C(=O)OC)C1)[C@@H]32`, the Potency result in experiment [1], in experiment [2], in experiment [3], in experiment [20], in experiment [4] and in experiment [9] was “inactive” throughout. Besides, the Potency entry in experiment [10], in experiment [11], in experiment [12], in experiment [13] and in experiment [14] was “inactive” in each case. Further, in experiment [15], the call was inactive.

In the case of `CCC(=O)O[C@H]1[C@H](O[C@@H]2[C@@H](C)[C@H](O[C@H]3C[C@@](C)(OC)[C@@H](O)[C@H](C)O3)[C@@H](C)C(=O)O[C@H](CC)[C@@](C)(O)[C@H](O)[C@@H](C)C(=O)[C@H](C)C[C@@]2(C)O)O[C@H](C)C[C@@H]1N(C)C`, the Potency is 16.1 µM (active) and inactive in [1]; 36.1 µM (active) and inactive in [3]; 32.2 µM (active) and inactive in experiment [4]; 32.2 µM (active) and inactive in experiment [8]; 14.4 µM (active) and inactive in experiment [12]. Further, the Potency result in experiment [18], in [19], in experiment [2], in experiment [9], in experiment [10] and in experiment [13] was “inactive” in each case. The Potency entry in experiment [14] was “inactive”. The call in experiment [15] was inactive.

As for `Cc1ccc(/C(=C\CN2CCCC2)c2ccccn2)cc1`, the Potency in [1] was 25.6 µM (active). For the same molecule, the Potency entry in experiment [2], in [3], in [4], in experiment [5], in experiment [6] and in experiment [7] was “inactive” in each case. Besides, the Potency entry in experiment [9], in [10], in experiment [11], in [12], in [13] and in [14] was “inactive” in each case. The outcome in experiment [15] was inactive.

As to `ClC/C=C/CCl`, the Potency result in experiment [1], in experiment [2], in [3], in experiment [4], in experiment [5] and in [6] was “inactive” throughout. For the same molecule, the Potency entry in experiment [7], in experiment [8], in experiment [9], in experiment [10], in experiment [11] and in experiment [12] was “inactive” each time. The Potency entry in experiment [13], in [14], in experiment [16] and in [17] was “inactive” in each case. Further, the outcome in experiment [15] was inactive.
